In the library only some 4.1% were active in any assay of this set; here they are far more common.
GDH-TPI inh: GDH-TPI coupling enzyme inhibitors, primary screen, artefact control for M. tuberculosis FBA inhibitor project, biochemical, absorbance, full deck; GDH-TPI coupled enzyme counterscreen, NADH absorbance; inhibition, % at 4.8 µM; 360,000 compounds, 1.2% hits; AID 588335, 2011; in the data active = inhibition above about 30%
BH1578 lux ind: inducers of Vibrio cholerae quorum light production without autoinducers, primary screen, BH1578 luxS cqsA deficient, single point | AID 588436, 2011 | activation, % at 18.7 µM | 350,000 compounds, 0.16% hits | V. cholerae BH1578 lux reporter, luminescence, 6 h; in the data active = activation mostly above about 9.7%, no sharp cut-off
Mtb UGM inh: M. tuberculosis UGM enzyme inhibitors, primary screen, biochemical, fluorescence polarization, single point; UDP-galactopyranose mutase (Mycobacterium tuberculosis (strain ATCC 25618 / H37Rv)), …; purified UGM, fluorescence polarization probe displacement; inhibition, % at 10 µM; 320,000 compounds, 0.06% hits; in the data active = inhibition above about 10%, passing the limit was not always enough
Mtb FBA inh: Mtb FBA enzyme inhibitors, primary screen, biochemical, fluorescence, strain H37Rv; Fructose-bisphosphate aldolase (Mycobacterium tuberculosis (strain ATCC 25618 / H37Rv)), …; purified M. tuberculosis FBA, fluorescence read-out; inhibition, % at 1 µM; 360,000 compounds, 2.3% hits; AID 588726, 2011; in the data active = inhibition above about 27%
Rv3671c protease: Rv3671c serine protease inhibitors, primary screen, biochemical, fluorescence polarization, M. tuberculosis H37Rv; P9WHR9; inhibition, % at 5.96 µM; 320,000 compounds, 0.048% hits; in the data active = inhibition above about 38%;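 note: extracellular domain of Rv3671c used as enzyme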
RecA intein inh: Mtb RecA intein splicing inhibitors, primary screen, biochemical, fluorescence, HTS | Protein RecA (Mycobacterium tuberculosis (strain ATCC 25618 / H37Rv)), P9WHJ3 | cell-free RecA intein splicing | inhibition, % (test concentration not listed) | 290,000 compounds, 0.75% hits | AID 2221, 2009; in the data active = inhibition above about 30%
Target sequence (P9WHJ3 whole entry, looked up): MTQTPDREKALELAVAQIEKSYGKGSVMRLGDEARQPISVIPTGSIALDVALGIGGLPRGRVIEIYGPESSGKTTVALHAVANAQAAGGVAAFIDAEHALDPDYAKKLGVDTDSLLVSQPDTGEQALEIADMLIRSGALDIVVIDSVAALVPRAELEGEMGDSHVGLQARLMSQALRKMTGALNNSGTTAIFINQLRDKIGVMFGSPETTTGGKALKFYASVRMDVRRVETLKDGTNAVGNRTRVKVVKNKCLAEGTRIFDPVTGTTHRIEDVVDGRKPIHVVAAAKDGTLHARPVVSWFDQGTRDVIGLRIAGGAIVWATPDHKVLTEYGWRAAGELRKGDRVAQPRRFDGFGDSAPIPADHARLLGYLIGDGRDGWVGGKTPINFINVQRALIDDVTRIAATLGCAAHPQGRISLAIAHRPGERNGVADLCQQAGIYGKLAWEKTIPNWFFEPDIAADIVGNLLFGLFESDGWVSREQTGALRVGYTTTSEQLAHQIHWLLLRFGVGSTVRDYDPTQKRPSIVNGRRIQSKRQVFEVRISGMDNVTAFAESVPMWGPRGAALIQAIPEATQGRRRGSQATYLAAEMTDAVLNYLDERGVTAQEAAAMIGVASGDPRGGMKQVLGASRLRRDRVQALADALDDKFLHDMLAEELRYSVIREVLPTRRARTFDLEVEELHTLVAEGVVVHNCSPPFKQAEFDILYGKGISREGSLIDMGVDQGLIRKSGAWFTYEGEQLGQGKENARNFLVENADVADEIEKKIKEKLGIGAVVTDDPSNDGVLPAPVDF
Large screens that a line does not name were inactive.

Nc1ccccc1-c1nc2ccccc2[nH]1	Mtb FBA inh active
O=C(CCCN1C(=O)C(c2ccccc2)Oc2cccnc21)NCCc1ccc(Cl)cc1 (configuration not stated)	none
Cc1c(OCC(=O)N2CCC(C(=O)NCCCC(=O)O)CC2)ccc2c1oc(=O)c1ccccc12	Mtb FBA inh 132.8
COc1ccc(OC)c(S(=O)(=O)Nc2ccc(O)c3ccccc23)c1	none (no result: BH1578 lux ind, RecA intein inh)
O=C(Cc1ccc(Cl)cc1)NCc1ccccc1Cl	none
Cc1ccc(C(c2nnnn2C(C)(C)C)N(Cc2ccco2)Cc2cccs2)cc1 (configuration not stated)	Mtb FBA inh 36
O=C(O)c1cc(O)c2c(c1)[C@H]([C@H]1c3cc(C(=O)O)cc(O)c3C(=O)c3c(O[C@@H]4O[C@H](CO)[C@@H](O)[C@H](O)[C@H]4O)cccc31)c1cccc(OC3O[C@H](CO)[C@@H](O)[C@H](O)[C@H]3O)c1C2=O (some centres not stated)	Rv3671c protease 75
NC(=O)C1CCN(C(=O)c2ccc(Cl)c(S(=O)(=O)N3CCc4ccccc43)c2)CC1	none (no result: Mtb UGM inh, Rv3671c protease, RecA intein inh)
Cn1nnnc1NCc1cccc(Cl)c1	none
O=C(COc1ccc([N+](=O)[O-])cc1)Nc1nnc(-c2cccnc2)s1	GDH-TPI inh 35
CN(CC(=O)Nc1ccc(Cl)c(C(F)(F)F)c1)S(=O)(=O)c1cnc[nH]1	none (no result: Mtb UGM inh, Rv3671c protease, RecA intein inh)
CCOC(=O)c1sc2nc(CC(=O)OC)nc(NCc3ccco3)c2c1C	none (no result: Mtb UGM inh, Rv3671c protease)
CN(C)Cc1c(O)ccc2c(=O)c(-c3ccccc3Cl)c(C(F)(F)F)oc12	GDH-TPI inh 36 (no result: RecA intein inh)
Cc1c(N2C(=O)c3ccccc3C2=O)c(=O)n(-c2ccccc2)n1C	BH1578 lux ind 17
O=C1NC(Cc2ccccc2)c2nc3ccc(Cl)cc3c(=O)n2-c2ncccc21 (configuration not stated)	none (no result: Mtb UGM inh, Rv3671c protease, RecA intein inh)
Cc1cc(OC(=O)c2ccco2)c2c3c(c(=O)oc2c1)CCC3	none
CC1(C(=O)NCc2cccs2)CCN1C(=O)Cc1ccc(Cl)cc1Cl (configuration not stated)	none (no result: Mtb UGM inh, Rv3671c protease, RecA intein inh)
Cc1cc(O)ccc1Nc1nc(-c2cccs2)cs1	RecA intein inh 30
Cc1cc(=O)oc2c(CN3CCN(CCO)CC3)c(O)ccc12	Mtb FBA inh active
O=C(O)CC(C(=O)O)C(c1ccccc1)c1ccccc1 (configuration not stated)	none (no result: Mtb UGM inh, Rv3671c protease, RecA intein inh)
COc1cc(/C=C/C(=O)Nc2nc3ccc(S(=O)(=O)N(C)C)cc3s2)cc(OC)c1OC	GDH-TPI inh 48
Cc1nc2cc(C)c(C)cc2o1	none (no result: Mtb UGM inh, Rv3671c protease, RecA intein inh)
Cc1cc(OCC(=O)NCc2ccncc2)c2c(C)c(C)c(=O)oc2c1	none
CS(=O)(=O)Nc1ccc(C2=NN(C(=O)CCCC(=O)O)C(c3cccs3)C2)cc1 (configuration not stated)	Mtb FBA inh active
O=C(Oc1ccccc1/C=C\C(=O)c1cc2ccccc2o1)c1ccccc1	none
Clc1ccc(C2=NN(c3ccccc3)C(c3ccco3)C2)cc1 (configuration not stated)	Mtb FBA inh 161
COC(=O)CCc1c(C)[nH]c(=S)[nH]c1=O	none
CCC(=O)NCCn1ccc2ccccc21	none
Cc1ccsc1C(=O)OCC(=O)c1cc(C)n(C)c1C	Mtb FBA inh 114 (no result: RecA intein inh)
CN(/N=C/C=C/c1ccccc1)c1cc(=O)n(C)c(=O)[nH]1	GDH-TPI inh 73
O=Cc1coc2c(ccc3ccccc32)c1=O	none (no result: GDH-TPI inh, BH1578 lux ind, Mtb FBA inh)
CCOc1cc(/C=C2\CCn3c2nc2cc(Cl)ccc2c3=O)ccc1O	none
CCOc1cccc2sc(Nc3nc4ccc(NC(C)=O)cc4s3)nc12	GDH-TPI inh 39.1, Mtb FBA inh 119.1
O=C(Nc1nc2c(F)cccc2s1)c1ccco1	GDH-TPI inh 35.6
Cc1ccc(S(=O)(=O)N2CCOCC2)cc1NC(=O)CNC1CCCC1	none
Nc1ccc(-c2nc3ccccc3[nH]2)cc1	Mtb FBA inh 117.3 (no result: RecA intein inh)
Cc1ccc(S(=O)(=O)/N=C2\C=C(NS(=O)(=O)c3ccccc3)C(=O)c3ccccc32)c(C)c1	none (no result: Mtb UGM inh, Rv3671c protease, RecA intein inh)
Cc1[nH]nc2c1C(c1ccc(-c3ccccc3C#N)o1)C(C#N)=C(N)O2 (configuration not stated)	RecA intein inh 65
COc1cc2cc(C(=O)N/N=C/c3ccccc3Cl)[nH]c2cc1OC	GDH-TPI inh 47
O=C(N/N=C/c1coc2ccc(Cl)cc2c1=O)c1ccncc1	none (no result: BH1578 lux ind, Rv3671c protease)
CC1CC(=Cc2ccc([N+](=O)[O-])cc2)C(=O)O1 (configuration not stated)	GDH-TPI inh 31 (no result: Mtb UGM inh, Rv3671c protease, RecA intein inh)

Source: PubChem
